Screening data from PubChem.
Compounds with a hit are over-represented: about 3% of the library has one in this group of screens.
GCN5L2 inh: GCN5L2 (KAT2A) acetyltransferase inhibition. GCN5L2 HAT assay, ThioGlo1 CoA-SH fluorescence. Potency, µM (highest dose often 58.9 µM), most hits filed as inhibitors. 390,000 compounds, 0.21% hits
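Compounds, pin-transferred from DMSO stocks, meet 20nM GCN5L2 for 15 min before the reaction begins with H3(1-25) peptide (75uM) and acetyl-CoA (70uM). Thiol-reactive ThioGlo1 reports CoA release over 20 min at room temperature.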
PLK1 PBD block: PLK1 (human) polo-box domain binding inhibition | AID 720504 | Potency, µM, actives largely listed as inhibitors | 360,000 compounds, 2.8% hits | Plk1 PBD binding of FITC phosphopeptide, fluorescence polarization; also: series mostly up to about 57 µM; nearly all actives have a fitted effect of over 65% in size
PTAP TSG101 blk: blocks PTAP/TSG101 interaction to inhibit HIV-1 budding. Q99816. 340,000 tested, under 10 active. Potency, µM (doses to about 115 µM), actives largely listed as inhibitors. Fluorescence polarization, FITC-PTAP peptide / Tsg101 binding. AID 493005; active = well fitted inhibition curve with a large enough effect in the main read-out, with a control signal flat, not every such curve was filed as active; inconclusive = small, poorly fitted or top-dose-only effect, or effect the other way, or a change in a side signal; inactive = no such curve, though single readings can be large or run the other way
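Fluorescence polarization binding of Tsg101 binding domain (10 uM final) to FITC-labeled PTAP peptide (50 nM final) in HEPES pH 7.5 buffer with NaCl, Tween 20, EDTA, TCEP. Compounds added before peptide; binding 20 min at RT.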
VDR inh: blocks the human vitamin D receptor; P11473; VDR-SRC2-3 peptide fluorescence polarization, 2 h; Potency, µM, hits mostly inhibitors; 400,000 compounds, 0.93% hits
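Inhibition of the VDR/SRC2-3 peptide interaction is quantified by fluorescence polarization. Compounds (23 nl, pintool) incubate with the reagents for 2 hours at ambient room temperature.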
USP1 inh: inhibitors of human USP1/UAF1 deubiquitinase; Potency, µM (series often up to 57.1 µM), actives largely listed as inhibitors; 390,000 compounds, 0.23% hits; O94782; recombinant USP1/UAF1, Ub-Rhodamine cleavage fluorescence; also: nearly all actives have a fitted effect of over 60% in size
Target sequence (O94782 whole entry, looked up): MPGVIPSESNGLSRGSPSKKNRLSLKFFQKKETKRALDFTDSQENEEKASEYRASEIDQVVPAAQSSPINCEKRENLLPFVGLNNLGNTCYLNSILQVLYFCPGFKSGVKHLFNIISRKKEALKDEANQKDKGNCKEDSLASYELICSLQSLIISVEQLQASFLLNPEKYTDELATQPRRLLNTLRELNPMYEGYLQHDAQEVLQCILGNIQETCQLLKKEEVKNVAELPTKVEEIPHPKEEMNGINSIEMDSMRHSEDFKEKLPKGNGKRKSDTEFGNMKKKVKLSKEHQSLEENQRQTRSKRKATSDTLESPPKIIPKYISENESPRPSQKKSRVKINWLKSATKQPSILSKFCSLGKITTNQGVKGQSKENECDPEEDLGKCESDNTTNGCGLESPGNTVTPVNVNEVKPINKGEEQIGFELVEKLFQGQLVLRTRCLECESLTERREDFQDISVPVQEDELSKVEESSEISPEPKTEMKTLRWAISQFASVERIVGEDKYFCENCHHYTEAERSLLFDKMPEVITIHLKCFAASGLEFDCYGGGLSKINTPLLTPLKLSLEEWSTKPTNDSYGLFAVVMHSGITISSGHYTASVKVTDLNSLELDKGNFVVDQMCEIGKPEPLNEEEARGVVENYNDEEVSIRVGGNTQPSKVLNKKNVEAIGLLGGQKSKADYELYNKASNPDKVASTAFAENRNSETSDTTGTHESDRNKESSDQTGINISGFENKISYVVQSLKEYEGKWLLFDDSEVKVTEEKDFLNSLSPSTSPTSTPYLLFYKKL
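USP1/UAF1 complex at 1 nM was preincubated with compound for 15 min at room temperature, then Ub-Rho substrate (150nM final) was added. Fluorescence (480/540 nm) was read kinetically, 6 reads every 60 seconds.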
Numbers stand for hits; n = inactive; u = inconclusive; x = no result given; ! = repeats disagree. Unless noted, calls follow the shape of the dose curve; as a rule, active = well fitted curve in the direction sought with a large enough effect; inconclusive = small, poorly fitted or top-dose-only effect, or another doubt; inactive = no such curve, though single readings can be large; an effect the other way counts as inactive or inconclusive.

SMILES | GCN5L2 inh | PLK1 PBD block | PTAP TSG101 blk | VDR inh | USP1 inh
COc1ccc2c(c1)CCc1cnoc1-2 | x | n | n | n | n
N=C(N)SCc1nc2ccccc2c(=O)n1-c1ccccc1 | n | 8.4µM! | n | u | n
CCOc1ccc(C(=O)OCc2cc(=O)n3nc(C4CC4)sc3n2)cc1 | n | x | x | n | n
Cc1cc(C)cc(N=Cc2ccc([N+](=O)[O-])s2)c1 | n | n | n | n | 13µM
O=C(O)c1cc2ccccc2c(Cc2cc3ccccc3c(C(=O)O)c2O)c1O (tested in a mixture with another compound) | n | x | x | 14µM | x
COc1ccc(N2C(=O)c3ccc(C(=O)OC(C)C)cc3C2=O)cc1 | n | 2.7µM | n | n | n
CCCn1c(SCC(=O)Nc2c(C)cccc2CC)nnc1C(C)C | n | n | n | n | n
CC(C)CS(=O)(=O)C1=NSC2=NC(=O)/C(=C\c3ccc(OC(=O)c4ccco4)cc3)C(=N)N21 | n | 23.8µM | n | u | u
COc1cc(C2CC(=O)N(c3ccc(C)c(Cl)c3)C3=C2C(=O)OC3)cc(OC)c1OC (stereo unspecified) | n | x | x | n | u
O=C(c1cc(-c2ccco2)nn1-c1cccc(Cl)c1)N1CCCCC1 | n | 27µM | n | u | n
c1ccc(Cc2nn3c(Cn4nnc5ccccc54)nnc3s2)cc1 | n | 8.4µM | n | 89µM | n
CCOc1ccccc1CN1CCC(O)CC1 | n | n | n | n | n
Nc1cc(N)nc(SCC(=O)c2ccccc2)n1 | n | 23.8µM | n | n | n
Cc1ccc(-c2ccc(C3C(C#N)=C(N)Oc4n[nH]c(C)c43)o2)cc1 (stereo unspecified) | n | u | n | u | n
CCc1ccc(NC(=O)CN(c2ccc(C)cc2)S(=O)(=O)c2cccs2)cc1 | n | x | x | n | n
O=C(CCc1nnc2ccc(NCc3ccco3)nn12)N1CCN(c2ccccc2)CC1 | u | 19µM | n | u | n
Cc1ccc(NC(=S)N(CCN(C)C)Cc2cccs2)c(C)c1 | n | 8.44µM | n | u | n
Cc1cc(C)n2nc(/C(C#N)=C/c3ccccn3)c(C#N)c2n1 | n | n | n | 20µM | n
COc1ccc(NC(=O)CCS(=O)(=O)c2ccc3c(c2)n(C)c(=O)c(=O)n3C)cc1Cl | n | x | x | n | n
COc1ccc2nc(NC(=O)c3cccnc3SC)sc2c1 | n | n | n | n | n
COc1ccc(NC(=O)C2=CC(c3ccc(OC)cc3)=NS(=O)(=O)N2C)cc1 | u | n | n | n | n
COc1ccc(C(=O)CCN2CCCCCC2)cc1 | n | 16µM | n | 28µM | n
CCCCC(=O)O[C@]1(C(=O)CO)[C@H](C)C[C@H]2[C@@H]3CCC4=CC(=O)C=C[C@]4(C)[C@@]3(F)[C@@H](O)C[C@@]21C | n | x | x | n | x
CC1CCCN(CCCNC(=O)CN2C(=O)CSc3ccc(S(=O)(=O)N4CCOCC4)cc32)C1 (stereo unspecified) | n | n | n | n | u
CC(C)CC(NC(=O)OCc1ccccc1)C(=O)NC(Cc1ccccc1)C(=O)CCl (stereo unspecified) | x | n | n | 71µM | n
SMILES | GCN5L2 inh | PLK1 PBD block | PTAP TSG101 blk | VDR inh | USP1 inh
COc1cccc(CNC(=O)c2[nH]c3cc(C)ccc3c2Sc2ccccc2)c1 | n | x | x | n | n
Cc1cccc2c1cnn2C(=O)CCC(=O)NCc1ccc(F)cc1 | n | n | n | n | n
COC1(NS(=O)(=O)c2ccc(Br)cc2)C(C)=CC(=O)C=C1C | n | 6.7µM | n | n | n
Cc1cc(/C=N/NC(N)=S)c(C)n1-c1ccc(Cl)cc1 | n | 30µM | n | n | n
CC/C=C\C/C=C\C/C=C\C/C=C\C/C=C\C/C=C\CCC(=O)O | n | x | x | 31.6µM! | x
CCOC(=O)c1c(C)oc2c1c(C(c1cccnc1)N1CCCCC1)c(O)c1ccccc12 (stereo unspecified) | n | 12µM | n | n | n
CC[C@H](C(=O)[C@H](C)[C@H](O)[C@H](C)CCc1ccc(C)c(O)c1C(=O)O)[C@H]1O[C@](CC)([C@@H]2CC[C@@](O)(CC)[C@H](C)O2)C[C@H]1C | n | x | x | u | x
COc1ccc(N(C(=O)c2ccc(S(=O)(=O)N3CCOCC3)cc2)C2C=CS(=O)(=O)C2)cc1 (stereo unspecified) | 2.24µM | n | n | n | n
COc1ccc(N2CCN(C(=O)c3cccn4c(=O)c5ccc(Cl)cc5nc34)CC2)cc1 | n | x | x | n | n
CCOC(=O)[C@@H]1[C@H]2COc3cc(OC)ccc3[C@H]2N2C(=O)N(c3cccc(F)c3)C(=O)[C@@]12C | n | n | n | n | n
Cc1ccc(-c2cc(-c3ccc(Cl)cc3)c(C#N)c(N)n2)o1 | u | 21µM | n | u | n
Cc1cc(N)ccc1N1CCCC1 | u | u | n | 70.8µM | u
COc1ccc(CNC(=O)Cc2ccc(NC(=O)N3CCSc4ncccc43)cc2)cc1 | n | x | x | n | n
Cc1nnc(SCc2nnc(-c3ccccc3Br)o2)s1 | n | n | n | n | n
CNCc1cn2cc(Cl)ccc2n1 | n | 27µM | n | n | n
Cc1ccc(/C=C2\SC(=S)N(CC3CCCO3)C2=O)o1 (stereo unspecified) | n | 24µM | n | n | n
COc1ccc(N2C(=O)C3CC(C)=C(C)CC3C2=O)c(OC)c1 (stereo unspecified) | n | n | n | n | n
O=C1NN(c2ccc(Cl)c(Cl)c2)C(=O)/C1=C/c1cccc(OC(=O)c2cccs2)c1 | 35µM | x | x | x | x
Cn1c(/C(C#N)=C/c2cccc(O)c2)nc2ccccc21 | n | 27µM | n | 79µM | n
Cc1cc(C)n(-c2nc3ccccc3nc2Nc2ccc(Cl)c(Cl)c2)n1 | n | x | x | n | n
CS(=O)(=O)N1N=C(c2cccs2)CC1c1ccco1 (stereo unspecified) | n | n | n | n | n
O=C(O)Cn1c(C(=O)Nc2nc(-c3ccccc3Cl)cs2)cc2ccccc21 | u | x | x | 56.2µM | x
Nc1ccccc1SCc1ccccc1Cl | n | 15µM | n | n | n
Cn1c(=O)n(Cc2ccccc2)c2ccccc21 | n | n | n | n | n
CCn1c(=O)c([N+](=O)[O-])c(Cl)c2ccccc21 | n | 2.4µM | n | u | n
SMILES | GCN5L2 inh | PLK1 PBD block | PTAP TSG101 blk | VDR inh | USP1 inh
O=C(O)c1c2ccccc2cc2ccccc12 | n | x | x | n | x
O=C(COC(=O)c1cccnc1Cl)NCc1ccco1 | n | n | n | n | n
CCc1ccc(NC(=O)CCc2c(C)nc3nc(-c4cc(OC)cc(OC)c4)nn3c2C)cc1 | n | x | x | n | n
CCCNc1ncnc2c1c(-c1ccccc1)cn2-c1ccccc1 | n | x | x | n | n
O=C(O)c1cccc(NN=C2c3ccccc3-c3ccccc32)c1 | n | u | n | n | n
Cc1ccc(N(Cc2cc3ccc(C)cc3[nH]c2=O)S(=O)(=O)c2ccccc2)cc1 | n | n | n | n | n
Cc1noc(C(=O)Nc2ccccc2C(F)(F)F)c1Cl | n | 30µM | n | n | n
O=C(Nc1cccc(-c2nc3ncccc3o2)c1)c1ccc2c(c1)OCO2 | x | 27µM | n | u | n
Cc1ccc(C(=O)Oc2oc(-c3ccccc3)nc2C=Nc2ccc(N(C)C)cc2)cc1 | n | n | u | n | n
O=C(c1ccc(Cl)c(Cl)c1)N1CCC(=O)N([C@H](COCc2ccccc2)Cc2ccccc2)CC1 | x | n | x | x | x
CCOC(=O)c1ccc(NC(=O)c2c(NCc3ccc(OC)c(OC)c3OC)sc3c2CCC(C)C3)cc1 (stereo unspecified) | n | x | x | n | n
